Measurements reported in PubChem BioAssay AID1159580 (chemical genetic matrix, 2015).
“And” between values parts separate entries of the source, which are not always exact repeats. Equal entries are not always repeated. The whole screen tested about 5,500 compounds, of which about 2,000 (36%) were called active. Inconclusive results (about 18%) are left out. Rule as the data show it: active = normalized growth mostly below about 0.91 (no sharp cut-off); inconclusive = no clear call, values can overlap the other calls; inactive = mostly above about 0.92. The list shows a part of the results.

Assay: chemical genetic growth profiling, strain panel (AID 1159580);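 also: tested at 20 µM; growth read once vehicle control cultures reached saturation at 30 °C; 1 = growth at the plate median or of vehicle wells; lower values mean less growth of the strain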
Conditions: S. cerevisiae deletion strains, growth OD

Measured: normalized growth

CCN(CC)CCCC(C)Nc1ccnc2cc(Cl)ccc12 (configuration not stated)
inactive: locus YAL013W, strain DEP1, active compounds read low 1.02 and 1.01 | locus YAL021C, strain ccr4, active compounds read low 1.04 | locus YAL026C, strain drs2, active compounds read low 1.02 | locus YAL030W, strain snc1, active compounds read low 1.02 | locus YAL040C, strain CLN3, active compounds read low 1.01 | locus YBL061C, strain skt5, active compounds read low 1.03 | locus YBR009C, strain hhf1, active compounds read low 1.01 | locus YBR021W, strain FUR4, active compounds read low 0.976 | locus YBR023C, strain chs3, active compounds read low 1.03 | locus YBR171W, strain sec66, active compounds read low 1.05 | locus YBR229C, strain ROT2, active compounds read low 1.01 | locus YBR231C, strain swc5, active compounds read low 1.03 | locus YBR279W, strain paf1, active compounds read low 1.02 | locus YCL011C, strain gbp2, active compounds read low 1.04 | locus YCL016C, strain dcc1, active compounds read low 1.03 | locus YCL029C, strain bik1, active compounds read low 1.01 | locus YCL061C, strain MRC1 (second series), active compounds read low 1.01 | locus YCL069W, strain vba3, active compounds read low 1.03 | locus YCR088W, strain abp1, active compounds read low 1.02 | locus YDL005C, strain med2, active compounds read low 1.03 | locus YDL035C, strain GPR1, active compounds read low 0.995 | locus YDL040C, strain nat1, active compounds read low 1.03 | locus YDL074C, strain BRE1, active compounds read low 1.04 | locus YDL101C, strain DUN1, active compounds read low 1.04 | locus YDL134C, strain PPH21, active compounds read low 0.985 | locus YDL185W, strain tfp1, active compounds read low 1 | locus YDL192W, strain arf1, active compounds read low 1 | locus YDR001C, strain nth1, active compounds read low 1.03 | locus YDR069C, strain doa4, active compounds read low 0.998 | locus YDR101C, strain arx1, active compounds read low 0.993 | locus YDR137W, strain rgp1, active compounds read low 1.06 | locus YDR159W, strain sac3, active compounds read low 1.06 | locus YDR162C, strain NBP2, active compounds read low 1.01 | locus YDR195W, strain ref2 1.07 | locus YDR297W, strain sur2, active compounds read low 1.03 | locus YDR318W, strain mcm21, active compounds read low 1.02 | locus YDR334W, strain swr1, active compounds read low 1.03 | locus YDR335W, strain msn5, active compounds read low 1.03 | locus YDR363W, strain ESC2, active compounds read low 1.01 | locus YDR388W, active compounds read low 1.01 | locus YDR392W, strain spt3, active compounds read low 0.937 | locus YDR502C, strain sam2, active compounds read low 0.995 | locus YEL003W, strain gim4, active compounds read low 1.03 | locus YEL037C, strain rad23, active compounds read low 1.03 | locus YEL061C, strain CIN8 (second series), active compounds read low 1.03 | locus YEL061C, strain CIN8, active compounds read low 1.01 | locus YER002W, strain NOP16, active compounds read low 0.994 | locus YER015W, strain faa2, active compounds read low 1.03 | locus YER016W, strain bim1, active compounds read low 1 | locus YER110C, active compounds read low 1.02 | locus YER111C, strain swi4, active compounds read low 1.04 | locus YER155C, strain BEM2 (second series), active compounds read low 0.966 | locus YER155C, strain BEM2, active compounds read low 1.01 | locus YER167W, strain BCK2, active compounds read low 1.01 | locus YFR010W, strain ubp6, active compounds read low 1.03 | locus YGL078C, strain dbp3, active compounds read low 1.02 | locus YGL086W, strain mad1, active compounds read low 0.996 | locus YGL167C, strain pmr1, active compounds read low 1.04 | locus YGL173C, strain kem1, active compounds read low 1.04 | locus YGL227W, strain vid30, active compounds read low 1.03 | locus YGL240W, strain doc1, active compounds read low 1.03 | locus YGL248W, strain PDE1, active compounds read low 1.04 | locus YGL253W, strain hxk2, active compounds read low 1.01 | locus YGR135W, strain pre9, active compounds read low 1.04 | locus YGR252W, strain gcn5, active compounds read low 1.02 | locus YHR013C, strain ard1, active compounds read low 0.965 | locus YHR027C, strain rpn1, active compounds read low 1.03 | locus YHR030C, strain SLT2, active compounds read low 1 and 0.96 | locus YHR079C, strain IRE1 (second series), active compounds read low 1.01 | locus YHR079C, strain IRE1, active compounds read low 0.961 | locus YHR094C, strain hxt1, active compounds read low 1.01 | locus YHR129C, strain ARP1, active compounds read low 1.02 | locus YHR142W, strain chs7, active compounds read low 1.04 | locus YHR200W, strain rpn10, active compounds read low 1.01 | locus YIL066C, strain RNR3, active compounds read low 1.02 | locus YIL073C, strain SPO22, active compounds read low 1.01 | locus YIL125W, strain kgd1, active compounds read low 1 | locus YIR030C, strain dcg1, active compounds read low 1 | locus YJL092W, strain hpr5, active compounds read low 1.02 | locus YJL095W, strain BCK1 (second series), active compounds read low 1.03 | locus YJL095W, strain BCK1, active compounds read low 1.07 and 0.962 | locus YJL115W, strain asf1, active compounds read low 1.05 | locus YJL129C, strain trk1, active compounds read low 1.02 | locus YJL134W, strain LCB3, active compounds read low 1.01 | locus YJL154C, strain vps35, active compounds read low 1.02 | locus YJL164C, strain tpk1, active compounds read low 1.02 | locus YJL166W, strain qcr8, active compounds read low 1 | locus YJL168C, strain set2, active compounds read low 1.01 | locus YJL187C, strain SWE1 (second series), active compounds read low 1.05 | locus YJL187C, strain SWE1, active compounds read low 1.03 | locus YJR043C, strain POL32, active compounds read low 0.981 | locus YJR066W, strain TOR1, active compounds read low 0.979
